Source: paper PMC7819943, “Rice protein-binding microarrays: a tool to detect cis-acting elements near promoter regions in rice”
Whole data set: some 39,000 sequences, median “fluorescence intensity (a.u.)” near 4,300, cut for the highest 2% near 39,000. What follows is part of a selection rich in the highest values, with near analogues and random picks from the rest.

These sequences were tested against T1, OsSMF1 (Oryza sativa, UniProt Q6ZLB0 1-436) (assay: protein-binding microarray (RPBM); PBS, 2% BSA, 51.3 ng/ul salmon testes DNA, 50 uM zinc acetate, 200 nM TF, 25 C, 1 h; high values mean tight binding). Details: protein: recombinant; tags: N-terminal polyhistidine and DsRed monomer fusion (pET32a); chain copies: 2; label: CyDye5-dUTP incorporated in the synthesized complementary strand; 3' TTTTT single-stranded linker to array surface; dsDNA, one strand shown.
T1 sequence: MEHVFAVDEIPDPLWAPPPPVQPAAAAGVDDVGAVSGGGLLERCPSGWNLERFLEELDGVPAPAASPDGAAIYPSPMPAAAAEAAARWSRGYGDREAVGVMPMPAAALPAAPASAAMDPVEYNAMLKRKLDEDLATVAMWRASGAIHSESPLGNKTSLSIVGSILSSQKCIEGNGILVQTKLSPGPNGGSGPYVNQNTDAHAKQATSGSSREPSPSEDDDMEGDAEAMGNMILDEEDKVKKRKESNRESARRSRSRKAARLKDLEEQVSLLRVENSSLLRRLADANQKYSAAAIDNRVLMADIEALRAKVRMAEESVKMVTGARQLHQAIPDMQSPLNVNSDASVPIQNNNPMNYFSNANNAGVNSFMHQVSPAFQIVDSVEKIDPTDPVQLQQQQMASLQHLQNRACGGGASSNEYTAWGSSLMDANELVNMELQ
How it was run: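 The binding signal for each feature is its fluorescence intensity in arbitrary units. An Axon 4000B scanner was used to read a custom Agilent array that had been made double-stranded with Cy5-dUTP primer extension, blocked with 2% BSA, incubated at 25 °C for 1 h with 200 nM protein in PBS, 2% BSA, salmon testes DNA and 50 µM zinc acetate, and washed. The protein was an N-terminal polyhistidine–DsRed transcription factor fusion from E. coli BL21-CodonPlus, purified on Ni–NTA.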

Sequence | binding signal
AGAGGGTGGAGGAGCTGACTAGATTGCACTAGGTCTCGATCGGAGTCACCTAGTGCAG | 42000 fluorescence intensity (a.u.)
CAATTCCGACGAAATCCGGTCGGATTTCACGAAATTTCGACGGAGTCACCTAGTGCAG | 20600 fluorescence intensity (a.u.)
AATCTATATGTTATCGTCCTCCTCTTGCGTGTGGCTAGTTCGGAGTCACCTAGTGCAG | 3750 fluorescence intensity (a.u.)
TGCAGTATCTGCCGTTCGTATCGCTGCGTTGAATCTTCCACGGAGTCACCTAGTGCAG | 47100 fluorescence intensity (a.u.)
ACAGATACAATGAGCGAGCGTTTGGTGTAATATGTGACAGCGGAGTCACCTAGTGCAG | 43600 fluorescence intensity (a.u.)
ACACTAGTAACAAAACTTGGCAATTTGGCATTTGGCATTTCGGAGTCACCTAGTGCAG | 3300 fluorescence intensity (a.u.)
CTGAACCATCCGACTCACCACCGGTATTTCTCGGCCATCTCGGAGTCACCTAGTGCAG | 3950 fluorescence intensity (a.u.)
TAACATCATGTCTAGTTTGTTACCCTATCAAGACTAAAACCGGAGTCACCTAGTGCAG | 42600 fluorescence intensity (a.u.)
CTGGACACCTCACGAAGTCTCAAACTGCTGTTTGTTCTCACGGAGTCACCTAGTGCAG | 4230 fluorescence intensity (a.u.)
AATGTTTGGGTTCGAATTTAGTGGGTGGGTTTGGAGTTTGCGGAGTCACCTAGTGCAG | 4670 fluorescence intensity (a.u.)
CCACAAACCAAACCAACCCAAGATATCCTGATGAACCAAACGGAGTCACCTAGTGCAG | 35300 fluorescence intensity (a.u.)
CCACCACGTACAGTGCTTTCCTAGGCAGAAGCCCACTATCCGGAGTCACCTAGTGCAG | 3490 fluorescence intensity (a.u.)
CCACGAACAGCTACACGTCTCCTTCTCCTTCTTCGATTTCCGGAGTCACCTAGTGCAG | 37400 fluorescence intensity (a.u.)
GCGTCACGTTCCTGTCGGCGGCGGCCAACGTGGCCCGCGTCGGAGTCACCTAGTGCAG | 15200 fluorescence intensity (a.u.)
AATTGATCTTCAGAGCCCACGTAGGTATTAGACTTTCCTACGGAGTCACCTAGTGCAG | 6290 fluorescence intensity (a.u.)
ATAGTTAGGTGACAATTGACAAGTGTCAAGTTGTGTATGACGGAGTCACCTAGTGCAG | 3360 fluorescence intensity (a.u.)
AGCAGGAGAAGGGACCGAGAGAAGAGTCGCAGAGAGAGAGCGGAGTCACCTAGTGCAG | 3660 fluorescence intensity (a.u.)
CGTCGATTAATTTCCCTGGTAAATACGAAATGTTCATGGTCGGAGTCACCTAGTGCAG | 39600 fluorescence intensity (a.u.)
TACGTGTGTTGATTTCCGTGACATATGCATAAATTTCTTTCGGAGTCACCTAGTGCAG | 3530 fluorescence intensity (a.u.)
AGTCGCACGCCAAGTGTTTGTTGTTTTGCCAAGCAAGATGCGGAGTCACCTAGTGCAG | 3520 fluorescence intensity (a.u.)
ACAATTACTGTATTGTGCATATAAGCTGCATATCTATCACCGGAGTCACCTAGTGCAG | 39900 fluorescence intensity (a.u.)
TTTTCTATCACATCGTTTTAATTTCAATCAAACTTCCAATCGGAGTCACCTAGTGCAG | 45300 fluorescence intensity (a.u.)

Sequence | binding signal
TGACCTACTTGCACTTATAATTTATAGTATTATGATGTGTCGGAGTCACCTAGTGCAG | 3290 fluorescence intensity (a.u.)
TGGATAAGGATGTGTGAGACGTGTGATCTTTACTTGTTGGCGGAGTCACCTAGTGCAG | 3980 fluorescence intensity (a.u.)
GGATTAATTAGTCTCAAAAGATTCGTCTCGCGGTTTCCAGCGGAGTCACCTAGTGCAG | 29400 fluorescence intensity (a.u.)
GGCGCCAGCCCCGGTGCCGGGGAGTGTGGCGGAGCGGGAGCGGAGTCACCTAGTGCAG | 3910 fluorescence intensity (a.u.)
GTTGACGGGGTTTGTGAGGTGTGGCGGTGACTTGGAAAGACGGAGTCACCTAGTGCAG | 3540 fluorescence intensity (a.u.)
GTCATATTTATTTGGATGATGTGGCATGTTCTGGTGGTGACGGAGTCACCTAGTGCAG | 15700 fluorescence intensity (a.u.)
ATCTCCATCGCTGGCGACGGCGAGCATCGCATCGCATCGCCGGAGTCACCTAGTGCAG | 3150 fluorescence intensity (a.u.)
CGAACGAGAATTCATGGAATCCAAGAAAAGAGACACGTGTCGGAGTCACCTAGTGCAG | 5610 fluorescence intensity (a.u.)
ATAAAGTAACACATACACAAAGCCACATCATCAATATTTTCGGAGTCACCTAGTGCAG | 8990 fluorescence intensity (a.u.)
GCGCGCGCGTTCTCTAATCGAAGTCGATAGGATAGGAGGACGGAGTCACCTAGTGCAG | 36900 fluorescence intensity (a.u.)
CCTCCTTTTCTTCTCCACGTATACAATCAGTCTAGTTGGACGGAGTCACCTAGTGCAG | 5040 fluorescence intensity (a.u.)
AACGTCGGTTCCCAAACATTTGTTTTCCTTACCAATCGGGCGGAGTCACCTAGTGCAG | 3490 fluorescence intensity (a.u.)
AATACTTTATGCAGGTGTTCAAATGTTCGATGTGACAGGGCGGAGTCACCTAGTGCAG | 3150 fluorescence intensity (a.u.)
GCGGCGCCTCCGGGAAGCGCGGCGCCGCGTCCTCCTCCTCCGGAGTCACCTAGTGCAG | 3170 fluorescence intensity (a.u.)
GCGCGCGCGCGCGGGCATAGGCGACGCCGCGACGGTGCGGCGGAGTCACCTAGTGCAG | 3890 fluorescence intensity (a.u.)
TGGTAGGGAAGCAGGTGGAAGGAGGACAGGAAGGCCCAATCGGAGTCACCTAGTGCAG | 34000 fluorescence intensity (a.u.)
TGTACCTGAAACTATTGTTATGTCCAGGTCAGGAGCAGTGCGGAGTCACCTAGTGCAG | 3360 fluorescence intensity (a.u.)
ATTATGAGCCATGATTCTCTCATCATGCAATGTCCCAGCACGGAGTCACCTAGTGCAG | 22100 fluorescence intensity (a.u.)
CTCGTGGGGACGACGCTGGTGTCCGTGTACTGCAAGTGCGCGGAGTCACCTAGTGCAG | 4060 fluorescence intensity (a.u.)
CGAGCCCACTCGAGGTGACTCACCTTGTTCCTCCACCAGTCGGAGTCACCTAGTGCAG | 18500 fluorescence intensity (a.u.)
CCTAGCCCTCCTCCTACTCCTCTGCAATGGTAGATTGCGCCGGAGTCACCTAGTGCAG | 47700 fluorescence intensity (a.u.)
